The target of one assay is SPIB (Homo sapiens, UniProt Q01892 1-262). The assay is described as follows: DAPPL (digital affinity profiling via proximity ligation, sequencing); 10 mM Tris-HCl pH 7.5, 50 mM NaCl, 1 mM DTT, 4% glycerol, room temperature, 30 min; GST-TFs on glutathione beads, 16-mer random dsDNA library, 0.1% formaldehyde crosslink after washing; high values mean tight binding. The note with it: protein: recombinant; tags: N-terminal GST; dsDNA, one strand shown. Put shortly:
(§1)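 GST fusions of human transcription factors were expressed in yeast and captured with glutathione beads. Once given DNA barcodes and pooled alongside a tag-only sample, they were incubated for 30 min at room temperature with 200 nmole of a random double-stranded 16-mer DNA library in Tris/NaCl/DTT/glycerol buffer, then washed, crosslinked (0.1% formaldehyde), proximity-ligated, PCR-amplified and sequenced on an Illumina NextSeq500. The binding signal of each hexamer is its read frequency for a factor divided by its frequency for the tag-only sample.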
Sequence of SPIB (Q01892 whole entry, the tested form may be a part): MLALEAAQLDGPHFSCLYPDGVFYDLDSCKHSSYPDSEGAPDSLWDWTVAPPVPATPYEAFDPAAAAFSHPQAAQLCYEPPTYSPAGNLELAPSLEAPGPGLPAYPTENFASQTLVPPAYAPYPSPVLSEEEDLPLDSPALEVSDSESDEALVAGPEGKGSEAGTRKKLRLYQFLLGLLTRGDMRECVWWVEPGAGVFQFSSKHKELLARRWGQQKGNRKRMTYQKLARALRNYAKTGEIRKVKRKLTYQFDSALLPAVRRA
Take TGCTTT: the binding signal was 1.08 fold enrichment (6-mer frequency, TF over GST control).

As for CTAGAT, the binding signal was 1.17 fold enrichment (6-mer frequency, TF over GST control).

As to CTCTAC, the binding signal is 1.63 fold enrichment (6-mer frequency, TF over GST control).

With CTTGCT, the binding signal was 1.34 fold enrichment (6-mer frequency, TF over GST control).

Consider TCGATT, for which the binding signal was 1.15 fold enrichment (6-mer frequency, TF over GST control).

With GAAAAT, the binding signal was 1.18 fold enrichment (6-mer frequency, TF over GST control).

With TCCTTG, the binding signal was 1.41 fold enrichment (6-mer frequency, TF over GST control).

Turning to CCTAGC, the binding signal is 1.26 fold enrichment (6-mer frequency, TF over GST control).

Consider AGCTTC, for which the binding signal was 1.78 fold enrichment (6-mer frequency, TF over GST control).

Consider CGTACT, for which the binding signal was 1.12 fold enrichment (6-mer frequency, TF over GST control).

On to TCTGGC, for which the binding signal was 1.09 fold enrichment (6-mer frequency, TF over GST control).

In the case of TCAAAC, the binding signal was 1.16 fold enrichment (6-mer frequency, TF over GST control).

In the case of TTTCGA, the binding signal is 1.48 fold enrichment (6-mer frequency, TF over GST control).

Turning to GTATCT, the binding signal is 1.25 fold enrichment (6-mer frequency, TF over GST control).

TTTCAT: the binding signal is 1.22 fold enrichment (6-mer frequency, TF over GST control).

For the sequence TATGTA, the binding signal was 1.31 fold enrichment (6-mer frequency, TF over GST control).

On to CGCCCT, for which the binding signal is 1.36 fold enrichment (6-mer frequency, TF over GST control).

On to TTTGAT, for which the binding signal is 1.31 fold enrichment (6-mer frequency, TF over GST control).

As to TATGGC, the binding signal was 1.18 fold enrichment (6-mer frequency, TF over GST control).

Take TATCAT: the binding signal was 1.11 fold enrichment (6-mer frequency, TF over GST control).

CTTCAC: the binding signal is 1.41 fold enrichment (6-mer frequency, TF over GST control).

On to CTACCT, for which the binding signal was 1.4 fold enrichment (6-mer frequency, TF over GST control).

In the case of ATGAAC, the binding signal was 1.27 fold enrichment (6-mer frequency, TF over GST control).

GATGAT: the binding signal is 1.33 fold enrichment (6-mer frequency, TF over GST control).

With ATAGTA, the binding signal was 1.13 fold enrichment (6-mer frequency, TF over GST control).

On to TCATCT, for which the binding signal is 1.28 fold enrichment (6-mer frequency, TF over GST control).

For the sequence ATACAG, the binding signal was 1.15 fold enrichment (6-mer frequency, TF over GST control).

Take AAAATA: the binding signal was 1.23 fold enrichment (6-mer frequency, TF over GST control).

Turning to AACTAA, the binding signal was 1.41 fold enrichment (6-mer frequency, TF over GST control).

Take GCGCTT: the binding signal was 1.45 fold enrichment (6-mer frequency, TF over GST control).

As for GCCTTA, the binding signal is 1.27 fold enrichment (6-mer frequency, TF over GST control).

On to AAATGA, for which the binding signal was 1.37 fold enrichment (6-mer frequency, TF over GST control).

Regarding TACGCT, the binding signal is 1.18 fold enrichment (6-mer frequency, TF over GST control).

For TCCGCT, the binding signal was 2.37 fold enrichment (6-mer frequency, TF over GST control).

In the case of CCTCCA, the binding signal was 1.3 fold enrichment (6-mer frequency, TF over GST control).

For the sequence TCCTAG, the binding signal is 1.41 fold enrichment (6-mer frequency, TF over GST control).

As for TCTTTA, the binding signal was 1.21 fold enrichment (6-mer frequency, TF over GST control).

For ATGTTT, the binding signal is 1.38 fold enrichment (6-mer frequency, TF over GST control).

For the sequence GAACTA, the binding signal is 1.32 fold enrichment (6-mer frequency, TF over GST control).

CTCAAC: the binding signal is 1.19 fold enrichment (6-mer frequency, TF over GST control).

A further assay concerns the target T1, ELK3 (Homo sapiens, UniProt P41970 1-407).
T1 sequence: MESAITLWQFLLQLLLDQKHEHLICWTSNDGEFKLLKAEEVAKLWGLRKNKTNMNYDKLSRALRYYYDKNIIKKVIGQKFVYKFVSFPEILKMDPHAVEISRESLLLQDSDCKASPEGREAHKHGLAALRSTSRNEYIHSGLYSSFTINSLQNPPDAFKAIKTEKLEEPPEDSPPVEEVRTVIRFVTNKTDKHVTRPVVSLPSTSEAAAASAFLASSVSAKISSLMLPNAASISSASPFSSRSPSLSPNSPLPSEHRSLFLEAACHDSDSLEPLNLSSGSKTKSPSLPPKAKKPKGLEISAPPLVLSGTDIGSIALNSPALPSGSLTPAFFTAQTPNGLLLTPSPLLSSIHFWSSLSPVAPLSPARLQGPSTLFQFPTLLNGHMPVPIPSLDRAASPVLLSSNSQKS
The description is as above. The note with it: protein: recombinant; tags: N-terminal GST; dsDNA, one strand shown. Put shortly:
as §1
Regarding TGCTTT, the binding signal is 1.1 fold enrichment (6-mer frequency, TF over GST control).

As for CTAGAT, the binding signal was 1.16 fold enrichment (6-mer frequency, TF over GST control).

With CTCTAC, the binding signal is 1.27 fold enrichment (6-mer frequency, TF over GST control).

With CTTGCT, the binding signal was 1.25 fold enrichment (6-mer frequency, TF over GST control).

Consider TCGATT, for which the binding signal is 1.06 fold enrichment (6-mer frequency, TF over GST control).

As to GAAAAT, the binding signal is 1.04 fold enrichment (6-mer frequency, TF over GST control).

For TCCTTG, the binding signal was 1.29 fold enrichment (6-mer frequency, TF over GST control).

On to CCTAGC, for which the binding signal was 1.22 fold enrichment (6-mer frequency, TF over GST control).

Take AGCTTC: the binding signal is 2.06 fold enrichment (6-mer frequency, TF over GST control).

As to CGTACT, the binding signal is 1.26 fold enrichment (6-mer frequency, TF over GST control).

As to TCTGGC, the binding signal is 1.18 fold enrichment (6-mer frequency, TF over GST control).

For TCAAAC, the binding signal was 1.2 fold enrichment (6-mer frequency, TF over GST control).

Turning to TTTCGA, the binding signal is 1.52 fold enrichment (6-mer frequency, TF over GST control).

GTATCT: the binding signal is 1.09 fold enrichment (6-mer frequency, TF over GST control).

With TTTCAT, the binding signal is 1.15 fold enrichment (6-mer frequency, TF over GST control).

For the sequence TATGTA, the binding signal is 1.17 fold enrichment (6-mer frequency, TF over GST control).

For CGCCCT, the binding signal is 1.5 fold enrichment (6-mer frequency, TF over GST control).

Consider TTTGAT, for which the binding signal is 1.12 fold enrichment (6-mer frequency, TF over GST control).

As for TATGGC, the binding signal is 1.16 fold enrichment (6-mer frequency, TF over GST control).

As for TATCAT, the binding signal is 1.17 fold enrichment (6-mer frequency, TF over GST control).

As for CTTCAC, the binding signal was 1.38 fold enrichment (6-mer frequency, TF over GST control).

Take CTACCT: the binding signal is 1.44 fold enrichment (6-mer frequency, TF over GST control).

ATGAAC: the binding signal was 1.44 fold enrichment (6-mer frequency, TF over GST control).

For GATGAT, the binding signal was 1.34 fold enrichment (6-mer frequency, TF over GST control).

Take ATAGTA: the binding signal is 1.12 fold enrichment (6-mer frequency, TF over GST control).

As to TCATCT, the binding signal was 1.16 fold enrichment (6-mer frequency, TF over GST control).

Take ATACAG: the binding signal is 1.07 fold enrichment (6-mer frequency, TF over GST control).

As to AAAATA, the binding signal was 1.17 fold enrichment (6-mer frequency, TF over GST control).

Regarding AACTAA, the binding signal is 1.4 fold enrichment (6-mer frequency, TF over GST control).

On to GCGCTT, for which the binding signal is 1.31 fold enrichment (6-mer frequency, TF over GST control).

Take GCCTTA: the binding signal is 1.15 fold enrichment (6-mer frequency, TF over GST control).

As to AAATGA, the binding signal was 1.26 fold enrichment (6-mer frequency, TF over GST control).

Regarding TACGCT, the binding signal was 1.36 fold enrichment (6-mer frequency, TF over GST control).

Consider TCCGCT, for which the binding signal is 2.43 fold enrichment (6-mer frequency, TF over GST control).

Take CCTCCA: the binding signal was 1.37 fold enrichment (6-mer frequency, TF over GST control).

Take TCCTAG: the binding signal was 1.2 fold enrichment (6-mer frequency, TF over GST control).

Take TCTTTA: the binding signal is 1.27 fold enrichment (6-mer frequency, TF over GST control).

With ATGTTT, the binding signal was 1.43 fold enrichment (6-mer frequency, TF over GST control).

With GAACTA, the binding signal is 1.37 fold enrichment (6-mer frequency, TF over GST control).

As for CTCAAC, the binding signal is 1.28 fold enrichment (6-mer frequency, TF over GST control).

The values above are taken from article PMC7862700, “An all-to-all approach to the identification of sequence-specific readers for epigenetic DNA modifications on cytosine”.
